# Shown are actives, neighbours in structure and some others; about 1.8% of the full set was active somewhere.
# PolyA inhibitor: yeast polyadenylation inhibition | S. cerevisiae SKY197-pL101 polyadenylation reporter, beta-gal luminescence; efflux-impaired pdr1/pdr3 knockout yeast; score 100 = 6 SD above DMSO | activity score, % at 12 µM | 300,000 tested, 0.02% active | AID 1875;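 active means lowest replicate activity score at least 50, where 100 means six control SD above control mean; inconclusive means lowest score under 50 but half or more replicates reach 50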;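 further: yeast exposed to compound for 9 h at 30 °C; higher score means more reporter readthrough which indicates perturbed polyadenylation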
# NALP1 inh: blocks the NALP1 inflammasome reconstituted in yeast | S. cerevisiae NALP1/ASC/caspase-1 growth, X-gal OD620, 72 h | inhibition, % at 10 µM | 280,000 tested, 0.61% active | AID 2071; in the data active means inhibition mostly above about 24%, no sharp cut-off; inactive means mostly below about 32%
# NLRP3 yeast inh: inhibitors of NALP3 inflammasome in yeast. Yeast reconstituted NLRP3/ASC/caspase-1, beta-gal luminescence, 24 h. inhibition, % at 10 µM. 330,000 tested, 0.39% active;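 active means inhibition of 50% or more; inactive means inhibition below 50%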;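 further: plate controls were induced DMSO wells for no effect and uninduced yeast grown without galactose for full effect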
# SUMO Mot1 rescue: SUMOylation pathway inhibition by Mot1-301 growth rescue | S. cerevisiae Mot1-301 growth rescue, ATP luminescence, 38.5C; percent above DMSO median, 100 means doubled | 320,000 tested, 1% active | growth rescue, % at 18.8 µM;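 active means every valid replicate shows activation above 250% relative to neutral control wells; inactive means the rest, any valid replicate at or below 250%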;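 further: OY570 slx delta 5 strain wells were the positive control but not used for scaling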
# Yeast Mot1 SUMO: inhibits SUMO pathway, affecting Mot1-301 yeast growth | shares compounds with SUMO Mot1 rescue | S. cerevisiae Mot1-301 galactose growth, ATP luminescence, 24 h; -100 = growth of slx-deleted rescue strain | growth activity, percent, % at 42 µM | 2,300 tested, under 10 active | AID 493004;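 active means Signal drops as the depositor expects, and the fitted half-maximal dose is no more than ten times the top valid tested dose; inconclusive means Poor fit, or a flat curve whose signal drops by 30% to 70%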;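 further: more negative values mean stronger growth rescue toward the control strain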
# Numbers without * were called inactive; i = inactive; u = inconclusive; x = no result shown; + = active, no number; ! = a repeat was not active.
SMILES,PolyA inhibitor,NALP1 inh,NLRP3 yeast inh,SUMO Mot1 rescue,Yeast Mot1 SUMO
CC1=NN(C(=O)c2csc(C)c2)C(O)(C(F)(F)F)C1 (stereo unspecified),-8,x,12,-15,x
O=S(=O)(c1cccc(-c2nnco2)c1)N1CCCC1,x,17,1,+,0
COc1ccc(NC(=O)Nc2c[nH]c(=O)[nH]c2=O)cc1OC,-10,9,3,-3,x
CN(C)c1oc(-c2ccccc2Cl)nc1S(=O)(=O)c1ccccc1,4,-7,-21,636*,0
O=C(C1CCN(S(=O)(=O)c2ccccc2)CC1)N1CCN(c2ccccc2F)CC1,x,x,9,1,x
CCc1cc(C(=O)Nc2cc(S(=O)(=O)N(CC)CC)ccc2N2CCN(C)CC2)sc1C,18,x,9,6,x
Cc1ccc(C(=O)N2CCN(c3ccccc3O)CC2)cc1S(=O)(=O)N1CCCCC1,-6,x,2,-10,x
Cc1ccc(C)c(CN2C(=O)c3ccccc3S(=O)c3ccc(C(=O)NCCCN4CCCC4)cc32)c1 (stereo unspecified),9,26,4,61,x
COc1cc(C(c2c(C)[nH][nH]c2=O)c2c(C)[nH][nH]c2=O)cc(Cl)c1O,5,4,3,2,x
CCC(=O)NC(=S)NNC(=O)c1ccc(OC)cc1,21,-6,9,-10,x
Cc1sc2nc(SCC(=O)NCCOCCO)n(C)c(=O)c2c1C,x,10,-2,983*,0
CCOc1ccc(N(CC(=O)NC2CCCC2)C(=O)CCC(=O)Nc2nc(C)cs2)cc1,12,3,20,-6,x
Nc1ccc(Oc2cccc(Oc3ccc(N)cc3)c2)cc1,13,46,12,263,x
Cc1ccc(C(=O)N/C(=C\c2sccc2C)C(=O)NCc2ccncc2)cc1,13,1,12,120,x
NC(=O)C1CCN(C2CC(=O)N(c3ccc(F)c(Cl)c3)C2=O)CC1 (stereo unspecified),-33,2,17,649*,-1
CCCNc1nc2ccccc2c(=O)[nH]1,13,-4,26,543*,0
CCOc1ccc(S(=O)(=O)NCCC(=O)Nc2cccc(C(=O)OC)c2)cc1,15,3,16,-7,x
Cc1cnc(NC(=O)CSc2nc3ccccc3s2)s1,-7,4,13,395*,-1
CCCCCCCC(=O)N1CCN(c2cc3c(cc2F)c(=O)c(C(=O)O)cn3CC)CC1,2,11,29,-8,x
O=C(CSc1cccc2cccnc12)Nc1cc(C(=O)O)cc(C(=O)O)c1,20,7,10,577*,1
O=C(O)c1cc(S(=O)(=O)Nc2cccc(Oc3ccccc3)c2)ccc1Br,u,-3,0,39,x
CCOc1ccc(S(=O)(=O)N2CCN(CC(O)COc3cccc([N+](=O)[O-])c3)CC2)cc1 (stereo unspecified),11,0,3,588*,0
O=C(c1ccncc1)N1CCN(C2CCC(c3ccccc3)CC2)CC1 (stereo unspecified),-23,x,12,305*,x
O=c1[nH][nH]c(-c2ccccc2O)c1C(C[N+](=O)[O-])c1ccccc1 (stereo unspecified),10,x,31,25,x
COc1cccc(/C=N/n2cnc3ccccc32)c1OC,-18,15,29,406*,-1
SMILES,PolyA inhibitor,NALP1 inh,NLRP3 yeast inh,SUMO Mot1 rescue,Yeast Mot1 SUMO
O=C(COC(=O)/C=C/c1ccco1)Nc1ncc(C(F)(F)F)cc1Cl,1,19,3,588*,0
O=C(c1ccc(C(F)(F)F)cc1)N1CCC(=O)N(C(COCc2ccc(C(F)(F)F)cc2)Cc2ccccc2)CC1 (stereo unspecified),-8,20,-7,0,x
CCc1cccc(C)c1NC(=O)CSc1nnc(-c2cc3cc(Br)ccc3o2)n1CC,6,-10,3,+,0
Cc1ccccc1CN1CCCC(C(=O)Nc2ccc(-c3ccn[nH]3)cc2)C1 (stereo unspecified),31,17,-2,181,x
CN=C(Nc1cccnc1)c1ccccc1,4,4,9,421*,0
Cc1onc(-c2ccccc2Cl)c1C(=O)N1CCc2ccccc2C1,-9,20,15,680*,0
CCOC(=O)N1CCN(C(=O)CCCCn2c(=S)[nH]c3ccsc3c2=O)CC1,-1,11,7,69,x
CCOc1ccc(CCNC(=O)COC(=O)COc2ccc(C(C)=O)cc2)cc1OCC,8,x,4,+,-1
COc1ccccc1/C=C/C(=O)N1CCc2cc(OC)c(OC)cc2C1C (stereo unspecified),-16,1,22,389*,0
Cc1cccc(/C=N/NC(=O)Cc2cccs2)c1,10,6,17,908*,0
O=C1C2CC=C(Cl)CC2C(=O)N1c1ncn[nH]1 (stereo unspecified),2,-53,0,570*,0
CC1CCCCN1S(=O)(=O)c1ccc2c(c1)oc(=O)n2CC(=O)O (stereo unspecified),1,-1,6,6,x
CC(/C=C\c1cccnc1)=C/C(=O)O,0,6,13,-10,x
COc1cc(OC)c(C(=O)N2CCN(c3ccccn3)CC2)cc1OC,-5,-93,12,798*,0
CCc1noc(C)c1C(=O)N1CCN(S(=O)(=O)c2ccc(C(C)C)cc2)CC1,-6,x,3,2,x
COc1ccc(CCNC(=O)c2cccs2)cc1,-22,16,21,-6,x
O=c1c2ccccc2c2ccccc2c(=O)n1-c1ccccc1,9,-3,-1,413*,0
O=c1c2sc(-c3ccccc3)cc2nc2n1CCCCC2,-20,31,14,144,x
CCN1C(=O)c2cccc3c(S(=O)(=O)Nc4ccc(OC)cc4OC)ccc1c23,2,3,3,768*,0
COC(=O)COc1ccc(/C=N/NS(=O)(=O)c2ccccc2)cc1,7,9,9,-17,x
CCN(CC)CCCN(Cc1cc2cc(OC)ccc2[nH]c1=O)C(=O)Nc1ccc(F)cc1,20,6,2,463*,0
Cc1cnc(NC(=O)CN2CCN(c3ccccc3F)CC2)s1,-13,5,22,990*,0
N#Cc1cccc(NC(=O)CSc2n[nH]c(=O)[nH]c2=O)c1,15,-4,6,652*,1
COc1nc(OC)nc(N2CCC(C(=O)NC3CCCCCC3)CC2)n1,9,6,7,382*,1
CCn1cc(C(=O)N2CCN(c3ccc(OC)cc3)CC2)c(=O)c2cc(S(=O)(=O)N3CCOCC3)ccc21,-9,-1,3,798*,-1

# Bioassay records as filed in PubChem BioAssay.
